Where “and” joins values, the source holds several entries; their conditions need not be identical. Equal entries are not always repeated. Inconclusive results are not listed. Entries that show only a call come without a potency. Calls of active or inactive are those of the source. The call rests on the fitted dose curve; in most records, active means well fitted inhibition curve with a large enough effect in the repeat runs; inconclusive means weak or mixed curves, or effect the other way; inactive means no such curve, though single readings can be large or run the other way.
target: Nuclear receptor subfamily 1 group I member 3 (Homo sapiens) (UniProt Q14994); assay: qHTS assay to identify small molecule antagonists of the constitutive androstane receptor (CAR) signaling pathway (AID 1224838); details: HepG2-CYP2B6-hCAR luciferase, CITCO-stimulated, 24 h; series mostly up to 92.4 µM;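 further: HepG2 cells stably expressing hCAR with CYP2B6 luciferase reporter stimulated by CITCO; nearly all actives have a fitted effect of over 40% in size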
Sequence (Q14994 whole entry, looked up): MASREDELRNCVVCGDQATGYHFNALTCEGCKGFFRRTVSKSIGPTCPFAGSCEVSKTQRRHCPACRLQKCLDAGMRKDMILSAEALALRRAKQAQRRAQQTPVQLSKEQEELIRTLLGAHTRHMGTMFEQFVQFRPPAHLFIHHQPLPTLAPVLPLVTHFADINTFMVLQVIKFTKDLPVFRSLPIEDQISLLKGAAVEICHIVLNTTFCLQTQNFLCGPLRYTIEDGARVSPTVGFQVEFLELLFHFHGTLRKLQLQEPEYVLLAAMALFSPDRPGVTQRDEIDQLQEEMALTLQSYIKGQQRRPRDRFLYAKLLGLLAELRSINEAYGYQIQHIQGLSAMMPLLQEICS
From the text: U.S. Tox21 Program National Center for Advancing Translational Sciences [NCATS] NIH Chemical Genomics Center [NCGC] U.S. Environmental Protection Agency [EPA] National Institutes of Environmental Health Sciences [NIEHS] National Toxicology Program [NTP] U.S. Food and Drug Administration [FDA] Tox21 Assay Overview: The constitutive androstane receptor (CAR) is a nuclear receptor which regulates multiple drug metabolizing enzymes (DMEs) and transporters. Activating CAR will generally increase the transcription and subsequent translation of CYP2B6 and CYP3A4. These two DMEs represent about 50% of the drug metabolizing potential in the body. When CAR is deactivated, the metabolizing potential in the body will decrease, subsequently increasing the toxicity in the body or lowering the therapeutic potential of a pro-drug. Recently, there have also been studies performed indicating CARs role in energy metabolism and cancer therapy. Therefore, inhibiting CARs activity could have a potential effect on diabetes and cancer. Identifying environmental toxins and compounds which modulate CAR, through the use of the Tox21 10K compound collection, will be an important step in determining the toxicity and potential therapeutic effects these factors will have on the human body.
Tox21 Assay Protocol Summary: A double-stable (hCAR and CYP2B6-2.2kb) transfected cell line, derived from human hepatoma (HepG2) cells, was utilized for the duration of the quantitative high-throughput screens. The HepG2-CYP2B6-hCAR cells suspended in DMEM culture medium supplemented with 10% FBS, 5 ug/mL blasticidin, 0.5 mg/mL geneticin, 100 U/mL penicillin and 100 ug/mL streptomycin were dispensed at 2500 cells/4 uL/well in 1536-well white solid bottom plates using a Multidrop Combi. After the assay plates were incubated at 37 C/5% CO2 for 4 hrs, 23 nL of compounds at 15 concentrations (from 5-48 columns) or positive control (from 1 to 4 columns) were transferred to the assay plates using a Pintool station. One uL of CITCO, was added using a Flying Reagent Dispenser to generate a final concentration of 50 nM CITCO inside each well. After a 24 hr incubation period at 37 C/5% CO2, four uL of ONE-Glo reagent was added into the assay plates using a Flying Reagent Dispenser. After a 30 min incubation period at room temperature, the luminescence intensity in the assay plates was measured using a ViewLux plate reader.
Potency means the concentration at half of the fitted maximal effect.

Row | SMILES | Potency
1 | OC[C@H]1O[C@@H]2O[C@H]3[C@H](O)[C@@H](O)[C@@H](O[C@H]4[C@H](O)[C@@H](O)[C@@H](O[C@H]5[C@H](O)[C@@H](O)[C@@H](O[C@H]6[C@H](O)[C@@H](O)[C@@H](O[C@H]7[C@H](O)[C@@H](O)[C@@H](O[C@H]8[C@H](O)[C@@H](O)[C@@H](O[C@H]1[C@H](O)[C@H]2O)O[C@@H]8CO)O[C@@H]7CO)O[C@@H]6CO)O[C@@H]5CO)O[C@@H]4CO)O[C@@H]3CO | inactive
2 | C=C(C)C1CC=C(C)CC1 (stereo not given) | inactive
3 | CC(=O)C1(C)CC2=C(CCCC2(C)C)CC1C (stereo not given) | inactive
4 | O=Cc1ccccc1O | inactive
5 | C#C[C@]1(O)CC[C@H]2[C@@H]3CCc4cc(OC)ccc4[C@H]3CC[C@@]21C | inactive
6 | O=CCc1ccccc1 | inactive
7 | CCC(C)OC(=O)c1ccc(O)cc1 (stereo not given) | inactive
8 | CC(C)OC(=O)C(C)(C)Oc1ccc(C(=O)c2ccc(Cl)cc2)cc1 | inactive
9 | Cc1cccc(N(C)C(=S)Oc2ccc3ccccc3c2)c1 | inactive
10 | c1cc(-c2ccncc2)ccn1 | inactive
11 | CC(=O)Oc1ccccc1C(=O)Nc1ncc([N+](=O)[O-])s1 | inactive
12 | COC(=O)CCC(=O)OC | inactive
13 | Nc1ncn([C@@H]2O[C@H](CO)[C@@H](O)[C@H]2O)c(=O)n1 | inactive
14 | CN(C)CCC=C1c2ccccc2CCc2ccccc21 | 48.6 µM (active)
15 | C=C(C)C(=O)OCCOC(=O)C(=C)C | inactive
16 | OC(CCl)CCl | inactive
17 | O=C1c2cccc(O)c2C(=O)c2c(O)cccc21 | inactive
18 | CC(=O)CC/C=C(\C)CCC=C(C)C | inactive
19 | S=C(NC1CCCCC1)NC1CCCCC1 | 13.4 µM (active) and 8.63 µM (active)
20 | CCC(C)(O)CCCC(C)C (stereo not given) | inactive

Row | SMILES | Potency
21 | c1ccc2c(c1)Oc1ccccc1S2 | inactive
22 | Nc1ncnc2nc[nH]c12 | inactive
23 | CCOC(=O)C(C#N)=C(c1ccccc1)c1ccccc1 | inactive
24 | Oc1ccc(O)cc1 | inactive
25 | CN(C)C(=N)N=C(N)N | inactive
26 | CC(=O)c1ccccn1 | inactive
27 | CCCc1c(OCCCCc2nn[nH]n2)ccc(C(C)=O)c1O | inactive
28 | Clc1nc(Cl)c(Cl)c(Cl)c1Cl | inactive
29 | COc1cccc2c1C(=O)c1c(O)c3c(c(O)c1C2=O)C[C@@](O)(C(=O)CO)C[C@@H]3O[C@H]1C[C@H](N)[C@H](O)[C@H](C)O1 | 137 nM (active) and 1.06 µM (active)
30 | Cc1ccc(C(=O)c2cc(O)c(O)c([N+](=O)[O-])c2)cc1 | inactive
31 | COc1cc([C@@H]2c3cc4c(cc3[C@H](O)[C@H]3COC(=O)[C@H]23)OCO4)cc(OC)c1OC | 48.5 nM (active) and 59.6 nM (active)
32 | CC(C)CC(C)(O)C#CC(C)(O)CC(C)C (stereo not given) | inactive
33 | CCC(C)c1ccccc1O (stereo not given) | inactive
34 | CC(CCC(=O)O)(c1ccc(O)cc1)c1ccc(O)cc1 | inactive
35 | Cn1cnc([N+](=O)[O-])c1Sc1ncnc2nc[nH]c12 | 4.83 µM (active) and 11.9 µM (active)
36 | CN(C)c1nc(N(C)C)nc(N(C)C)n1 | inactive
37 | O=C(c1ccc(OCCN2CCCCC2)cc1)c1c(-c2ccc(O)cc2)sc2cc(O)ccc12 | inactive
38 | c1ccc(Nc2ccccc2)cc1 | inactive
39 | C[C@]12CCC(=O)C=C1CC[C@@H]1[C@@H]2C(=O)C[C@@]2(C)[C@H]1CC[C@]2(O)C(=O)CO | inactive
40 | C#C[C@]1(O)CC[C@H]2[C@@H]3CCC4=Cc5oncc5C[C@]4(C)[C@H]3CC[C@@]21C | inactive
